Results filed as inconclusive are left out. A call without a number means that no potency is given here. Values without a mark were called inactive. Calls of active or inactive are those of the source. The call rests on the fitted dose curve; in most records, active means well fitted cell-killing curve with a large enough effect; inconclusive means small, poorly fitted or top-dose-only effect; inactive means flat fitted curve, though single readings scatter.
assay: qHTS of pediatric cancer cell lines to identify multiple opportunities for drug repurposing: Primary screen for DAOY cells (AID 1347090); conditions: DAOY medulloblastoma viability, CellTiter-Glo luminescence, 48 h; series mostly up to 46 µM; further: nearly all actives have a fitted effect of over 55% in size
Method in brief: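 Eight- or eleven-point concentration series, 48 h treatment at 37 degrees C in growth media; readout CellTiter-Glo luminescence. Potency and efficacy were taken from the concentration-response curves.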
Potency means the concentration at half of the fitted maximal effect.

Row | Compound | activity change, negative = cytotoxic | Potency
1 | CCn1cc(C(=O)O)c(=O)c2cnc(N3CCCC3)nc21 | -3.72% [at 9.22 µM] | 
2 | O=C(Nc1ccc(Oc2ccc(Cl)cc2)c(Cl)c1)c1cc(I)cc(I)c1O |  | inactive
3 | COC(=O)[C@@H]1CC2=CC(=O)CC[C@]2(C)[C@@]23O[C@@H]2C[C@@]2(C)[C@@H](CC[C@@]24CCC(=O)O4)[C@H]13 |  | inactive
4 | CCC(=O)c1c(O)cc(O)cc1O |  | inactive
5 | CC[C@@H](CO)NCCN[C@@H](CC)CO |  | inactive
6 | CC[N+](CC)(CCNC(=O)C(=O)NCC[N+](CC)(CC)Cc1ccccc1Cl)Cc1ccccc1Cl |  | inactive
7 | CCN1CCN(c2cc3c(cc2F)c(=O)c(C(=O)O)cn3C2CC2)CC1 |  | inactive
8 | NCCCC[C@H](N[C@@H](CCc1ccccc1)C(=O)O)C(=O)N1CCC[C@H]1C(=O)O |  | inactive
9 | CCOC(=O)n1ccn(C)c1=S |  | inactive
10 | CC(O)(P(=O)(O)O)P(=O)(O)O |  | inactive
11 | NCCc1ccn[nH]1 |  | inactive
12 | CC(C)NC[C@@H](O)COc1cccc2ccccc12 |  | inactive
13 | Nc1ccn([C@@H]2O[C@H](CO)[C@@H](O)C2(F)F)c(=O)n1 |  | 2660 nM (active)
14 | Cc1c(C(C)C)c(=O)n(-c2ccccc2)n1C |  | inactive
15 | Cc1cccn2c(=O)c(-c3nnn[nH]3)cnc12 |  | inactive
16 | CCOC(=O)/C=C(C)/C=C/C=C(C)/C=C/c1c(C)cc(OC)c(C)c1C |  | inactive
17 | NC(CO)(CO)CO |  | inactive

Source: PubChem BioAssay (NCATS)
